Reference: PubChem BioAssay
Unmarked numbers belong to inactive results. For some of these results: Entries with a potency or affinity are not part of this list. The source made the active and inactive calls.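 The calls were made as follows, unless noted: active = thallium flux through the channel raised or lowered by more than 3 SD from vehicle-only wells, actives on both sides; inactive = the rest.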

How the values were obtained:
F380Y = assay: BK channel mutant inhibitors and activators – cell-based, U2OS BacMam, thallium flux, beta subunits, selectivity assay, profiling panel (AID 1259406); settings: U2OS BacMam BK variants, at 30 µM;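 also: initial slope of Thallos dye fluorescence rise after thallium is added; log ratio against the mean of 0.3% DMSO vehicle wells on the same plate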
F380Y/beta1 = assay: as above; settings: U2OS BacMam BK variants, at 30 µM
F380Y/beta2Delta = assay: as above; settings: U2OS BacMam BK variants, at 30 µM
F380Y/beta4 = assay: as above; settings: U2OS BacMam BK variants, at 30 µM
[1] = molecular target: Calcium-activated potassium channel subunit alpha-1 (Homo sapiens) + Leucine-rich repeat-containing protein 26 (Homo sapiens) (UniProt Q12791+Q2I0M4); assay: as above; settings: U2OS BacMam BK variants, F380Y/Slo1WT/gamma1, at 30 µM
Calcium-activated potassium channel subunit alpha-1 (Homo sapiens) + Leucine-rich repeat-containing protein 26 (Homo sapiens), sequence (Q2I0M4 whole entry, looked up, one chain of several): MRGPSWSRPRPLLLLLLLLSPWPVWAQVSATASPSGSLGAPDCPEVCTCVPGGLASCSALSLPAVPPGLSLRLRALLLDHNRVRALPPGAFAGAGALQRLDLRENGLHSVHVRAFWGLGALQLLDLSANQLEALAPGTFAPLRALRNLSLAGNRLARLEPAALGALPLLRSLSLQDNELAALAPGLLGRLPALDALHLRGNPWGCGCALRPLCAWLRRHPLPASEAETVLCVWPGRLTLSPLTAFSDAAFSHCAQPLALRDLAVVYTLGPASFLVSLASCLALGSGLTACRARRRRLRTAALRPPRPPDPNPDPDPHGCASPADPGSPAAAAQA

R275C = assay: as above; settings: U2OS BacMam BK variants, at 30 µM
R275C/beta1 = assay: as above; settings: U2OS BacMam BK variants, at 30 µM
R275C/beta2Delta = assay: as above; settings: U2OS BacMam BK variants, at 30 µM
R275C/beta4 = assay: as above; settings: U2OS BacMam BK variants, at 30 µM
R275C/Slo1WT/beta2 = assay: as above; settings: U2OS BacMam BK variants, at 30 µM
[2] = antimalarial activity against Dd2 strain (AID 2302;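 active = growth inhibition above 50% at the single 2 µM test dose, taken to imply half-maximal potency below 2 µM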;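 also: 0% = DMSO untreated growth and 100% = chloroquine plus artemisinin killed control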); settings: P. falciparum Dd2 in RBCs, LDH growth readout, 72 h; at 2 µM; stronger effect = higher value
[3] = human hepatoma cell viability loss – ATP luminescence, cytotoxicity control for P. falciparum antimalarial project, primary screen (AID 2303;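 active = inhibition above 50%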;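 also: 0% = DMSO wells and 100% = digitonin-killed cells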); settings: HepG2 viability, 24-48 h, at 10 µM, stronger effect = higher value
[4] = molecular target: L-lactate dehydrogenase (Plasmodium falciparum (isolate CDC / Honduras)) (UniProt Q27743); assay: PfLDH activity inhibition – cell lysate, 3D7 strain, counter-screen for P. falciparum growth inhibition project (AID 2304; call rule not given here;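 also: 0% = vehicle and 100% = reference inhibitor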); settings: P. falciparum 3D7 crude extract, LDH APAD/NBT absorbance; at 2 µM; stronger effect = higher value
L-lactate dehydrogenase (Plasmodium falciparum (isolate CDC / Honduras)), sequence (Q27743 whole entry, looked up): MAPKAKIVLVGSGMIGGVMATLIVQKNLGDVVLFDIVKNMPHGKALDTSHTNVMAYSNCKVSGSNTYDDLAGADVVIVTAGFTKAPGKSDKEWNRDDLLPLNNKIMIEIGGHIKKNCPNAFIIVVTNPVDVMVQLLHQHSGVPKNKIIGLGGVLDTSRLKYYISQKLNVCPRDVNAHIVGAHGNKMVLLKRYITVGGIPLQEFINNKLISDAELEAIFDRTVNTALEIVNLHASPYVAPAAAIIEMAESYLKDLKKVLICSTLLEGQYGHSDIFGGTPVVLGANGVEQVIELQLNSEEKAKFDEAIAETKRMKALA

[5] = inhibition of 3D7 malaria parasite growth – strain 3D7 (AID 2306; call rule not given here;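 also: 0% = DMSO wells and 100% = chloroquine plus artemisinin control wells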); settings: P. falciparum 3D7 erythrocytic growth, LDH absorbance, 72 h; at 2 µM; stronger effect = higher value
[6] = molecular target: Protein kinase 7 (PK7), Plasmodium falciparum 3D7 (PF3D7_0213400) (UniProt Q7YTF7); assay: inhibition of Plasmodium PK7 catalytic activity – biochemical, TCAMS antimalarial set, Kinase-Glo luminescence (AID 1159587; call rule not given here); settings: recombinant PfPK7, Kinase-Glo ATP depletion luminescence
Protein kinase 7 (PK7), Plasmodium falciparum 3D7 (PF3D7_0213400), sequence (Q7YTF7 1-343): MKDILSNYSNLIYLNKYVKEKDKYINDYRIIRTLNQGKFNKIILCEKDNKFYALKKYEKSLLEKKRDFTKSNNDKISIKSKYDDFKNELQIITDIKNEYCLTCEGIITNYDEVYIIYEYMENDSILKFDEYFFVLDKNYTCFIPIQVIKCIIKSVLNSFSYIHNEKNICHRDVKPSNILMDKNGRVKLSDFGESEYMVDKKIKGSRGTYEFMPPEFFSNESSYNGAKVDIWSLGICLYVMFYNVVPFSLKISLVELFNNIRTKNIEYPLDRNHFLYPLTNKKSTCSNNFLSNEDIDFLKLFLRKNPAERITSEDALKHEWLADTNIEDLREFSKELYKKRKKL

[7] = molecular target: Calcium-dependent protein kinase 4 (Plasmodium falciparum (isolate 3D7)) (UniProt Q8IBS5); assay: PfCDPK4 kinase inhibitors, biochemical, TCAMS library (AID 1159588; cut-off not given, nearly all actives have IC50 up to about 0.91 µM); settings: recombinant PfCDPK4, Kinase-Glo ATP depletion luminescence
Calcium-dependent protein kinase 4 (Plasmodium falciparum (isolate 3D7)), sequence (Q8IBS5 whole entry, looked up): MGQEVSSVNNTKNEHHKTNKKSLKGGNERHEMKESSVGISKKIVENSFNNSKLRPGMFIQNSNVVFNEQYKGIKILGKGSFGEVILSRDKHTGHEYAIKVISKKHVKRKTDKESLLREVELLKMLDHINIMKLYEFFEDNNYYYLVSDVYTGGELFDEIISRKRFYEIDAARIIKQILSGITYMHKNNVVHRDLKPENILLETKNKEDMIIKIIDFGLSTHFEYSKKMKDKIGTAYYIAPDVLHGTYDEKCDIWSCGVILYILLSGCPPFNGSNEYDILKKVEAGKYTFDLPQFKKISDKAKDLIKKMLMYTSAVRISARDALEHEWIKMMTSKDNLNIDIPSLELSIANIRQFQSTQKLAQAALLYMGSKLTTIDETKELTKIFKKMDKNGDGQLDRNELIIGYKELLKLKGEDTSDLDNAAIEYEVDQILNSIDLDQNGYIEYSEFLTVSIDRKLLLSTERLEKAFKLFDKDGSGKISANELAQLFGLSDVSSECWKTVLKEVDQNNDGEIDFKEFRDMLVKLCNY

| Structure (SMILES) | log fold change Tl+ flux (F380Y) | log fold change Tl+ flux (F380Y/beta1) | log fold change Tl+ flux (F380Y/beta2Delta) | log fold change Tl+ flux (F380Y/beta4) | log fold change Tl+ flux [1] | log fold change Tl+ flux (R275C) | log fold change Tl+ flux (R275C/beta1) | log fold change Tl+ flux (R275C/beta2Delta) | log fold change Tl+ flux (R275C/beta4) | log fold change Tl+ flux (R275C/Slo1WT/beta2) | growth inhibition [2] | inhibition [3] | inhibition [4] | growth inhibition [5] | outcome [6] | outcome [7] |
| --- | --- | --- | --- | --- | --- | --- | --- | --- | --- | --- | --- | --- | --- | --- | --- | --- |
| COC(=O)C(C#N)=C1NC(C)=NC(SC)=C1C#N | -0.0152 | 0.03 | -0.00376 | 0.021 | 0.0176 | -0.014 | -0.0163 | -0.0169 | -0.0352 | 0.0253 |  |  |  |  |  |  |
| CNC(=O)c1ccccc1Nc1nc(Nc2ccc(CCN3CCN(C)CC3)cc2)ncc1Cl |  |  |  |  |  |  |  |  |  |  | 98% (active) | 76% (active) | 5% | 97% (active) | inactive |  |
| O=C(NNc1c(Cl)cccc1Cl)c1csc(Cc2c(Cl)cccc2Cl)n1 | 0.031 | -0.0231 | 0.0346 | -0.048 | -0.0234 | 0.0148 | -0.0344 | 0.00139 | -0.00534 | 0.0322 |  |  |  |  |  |  |
| CS(=O)(=O)Cc1ccc(Nc2nccc(-c3c(-c4cccc(NC(=O)c5c(F)cccc5F)c4)nn4ccccc34)n2)cc1 |  |  |  |  |  |  |  |  |  |  | 75% (active) | 78% (active) | 0% | 99% (active) | inactive |  |
| COc1cccc(C(=O)Nc2cc(F)c(Br)cc2F)c1 | -0.0206 | -0.0212 | -0.00467 | -0.0131 | -0.0252 | -0.0759 | -0.106 | -0.0756 | -0.0731 | -0.0319 |  |  |  |  |  |  |
| CC(=NO)c1ccc2c(c1)C(C)(C)CCC2(C)C | -0.246 (active) | -0.197 (active) | -0.444 (active) | -0.152 (active) | -0.146 (active) | -0.00509 | 0.0184 | -0.00725 | -0.0253 | -0.0443 |  |  |  |  |  |  |
| CS(=O)(=O)Cc1ccc(Nc2nccc(-c3c(-c4cccc(NC(=O)C5CCCCC5)c4)nn4ncccc34)n2)cc1 |  |  |  |  |  |  |  |  |  |  | 99% (active) | 31% | 0% | 98% (active) | inactive |  |
| O=C(c1ccccc1)c1c(Cl)cc(C(F)(F)F)cc1Cl | -0.0258 | 0.0352 | 0.0614 | 0.0559 | 0.0324 | 0.00162 | 0.0087 | 0.0434 | 0.000317 | 0.0159 |  |  |  |  |  |  |
| O=C(Nc1ccc(OC(F)(F)F)cc1)Nc1cc(C(F)(F)F)ccc1N1CCOCC1 | 0.0283 | -0.00979 | 0.0491 | -0.00808 | 0.0378 | 0.022 | 0.0354 | -0.0143 | -0.0232 | -0.0238 |  |  |  |  |  |  |
| CC(=O)c1sc(SCc2ccc(Cl)cc2)c2c1CC(C)(C)CC2=O | -0.0184 | 0.0319 | 0.0184 | -0.123 (active) | -0.0796 | 0.014 | -0.034 | -0.0422 | 0.00684 | 0.00246 |  |  |  |  |  |  |
| CS(=O)(=O)Cc1ccc(Nc2nccc(-c3c(-c4cccc(C(=O)Nc5c(F)cccc5F)c4)nn4ccccc34)n2)cc1 |  |  |  |  |  |  |  |  |  |  | 92% (active) | 85% (active) | -1% | 96% (active) | inactive |  |
| Cc1ccc(Nc2ccnc(Nc3ccc4c(c3)CS(=O)(=O)C4)n2)cc1O |  |  |  |  |  |  |  |  |  |  | 76% (active) | 82% (active) | 5% | 102% (active) | inactive | inactive |
| CNC(=O)c1ccccc1Nc1nc(Nc2ccc(N3CCN(C)CC3)nc2)ncc1C |  |  |  |  |  |  |  |  |  |  | 50% (active) | 75% (active) | 4% | 92% (active) | inactive | inactive |
| CCOC(=O)C(C#N)=CNc1ccccc1OC(F)(F)F | -0.00694 | -0.036 | 0.0178 | 0.027 | -0.0183 | -0.0335 | -0.00201 | -0.00638 | -0.0357 | -0.0488 |  |  |  |  |  |  |
| Cc1cc(Nc2ncc(C#N)c(Nc3ccccc3C(N)=O)n2)ccc1N1CCN(C)CC1 |  |  |  |  |  |  |  |  |  |  | 94% (active) | 99% (active) | 0% | 94% (active) | inactive |  |
| O=S(=O)(c1ccc(N2CCOCC2)nc1)N1CCN(c2c(Cl)cncc2Cl)CC1 | 0.0448 | -0.00781 | 0.0236 | -0.00865 | -0.039 | 0.00433 | 0.0279 | 0.0194 | -0.0287 | 0.00545 |  |  |  |  |  |  |
| Cc1ccc(S(=O)(=O)N2Cc3ccccc3C(C)CC23CCCCC3)cc1 (configuration not stated) | -0.0732 | -0.033 | -0.0539 | -0.175 (active) | -0.0898 | -0.0799 (active) | -0.119 (active) | -0.0411 | -0.0534 | 0.009 |  |  |  |  |  |  |
| O=C(c1ncoc1-c1ccccc1)N(Cc1ccccn1)Cc1ccccn1 | 0.0015 | 0.0293 | -0.0298 | 0.051 | -0.0237 | -0.0056 | 0.0298 | 0.0379 | 0.0394 | 0.033 |  |  |  |  |  |  |
| CS(=O)(=O)C(C#N)=NNc1ccc(OC(F)(F)F)cc1 | 0.0798 | 0.148 (active) | 0.0975 | 0.0278 | 0.0802 | 0.0522 | 0.0751 | 0.119 (active) | 0.0407 | -0.0347 |  |  |  |  |  |  |
| O=C(Nc1ccc(OC(F)(F)F)cc1)OC1CN(C(c2ccccc2)c2ccccc2)C1 | -0.0399 | -0.0331 | -0.0434 | -0.154 (active) | -0.134 (active) | -0.0449 | 0.0012 | -0.0123 | 0.0956 (active) | -0.0244 |  |  |  |  |  |  |
| CC1(C)CCc2cc(C=NNC(=O)c3cccc(Cl)c3Cl)ccc2O1 | -0.00742 | 0.0223 | -0.00817 | 0.0599 | 0.0181 | -0.00408 | 0.0163 | -0.000312 | -0.0646 | 0.00986 |  |  |  |  |  |  |
| CC(=O)Nc1cccc(Nc2nccc(-c3c(-c4cccc(NC(=O)c5c(F)cccc5F)c4)nn4ncccc34)n2)c1 |  |  |  |  |  |  |  |  |  |  | 51% (active) | 83% (active) | 5% | 96% (active) | inactive |  |
| CCSc1ccc(-c2noc(C(C)(C)C)n2)cn1 | 0.0439 | 0.0323 | -0.00176 | 0.0153 | -0.00182 | 0.0189 | 0.0241 | -0.0201 | 0.031 | -0.00966 |  |  |  |  |  |  |
| CN1CCN(c2ccc(Nc3ncc(C#N)c(Nc4ccccc4C(N)=O)n3)cc2)CC1 |  |  |  |  |  |  |  |  |  |  | 93% (active) | 43% | -1% | 92% (active) | inactive |  |
| COc1ccccc1NC(=S)NNC(=O)CSc1ccccc1[N+](=O)[O-] | 0.0388 | 0.0156 | 0.0403 | 0.0916 | 0.0332 | -0.0193 | 0.0469 | 0.064 | 0.00382 | -0.0222 |  |  |  |  |  |  |
| CCN(CC)CCCOc1ccc(Nc2nccc(-c3c(-c4cccc(NC(=O)c5c(F)cccc5F)c4)nn4ccccc34)n2)cc1F |  |  |  |  |  |  |  |  |  |  | 99% (active) | 86% (active) | -5% | 100% (active) | inactive |  |
| CCc1cc(C(=O)c2ccc(OC)cc2)c(NC(=O)CN2CCN(C)CC2)s1 | -0.0314 | -0.0083 | -0.00202 | -0.0121 | 0.0213 | -0.0119 | -0.00614 | 0.00802 | 0.0372 | -0.00941 |  |  |  |  |  |  |
| CC(=O)Nc1ccc(S(=O)(=O)C[N+](=O)[O-])cc1 | -0.0207 | -0.00968 | 0.0255 | -0.00689 | 0.00333 | -0.0177 | -0.00122 | 0.0327 | -0.0178 | -0.0147 |  |  |  |  |  |  |
